In PubChem BioAssay (NCATS) one finds Potency data, which are given here for 16 molecules.

Unmarked numbers belong to inactive results. How the calls were made is not given here. Bounds are passed on as bounds.
Potency means the concentration at half of the fitted maximal effect.

In the assay the test system is HIV-1 nucleocapsid protein NCp7 (binding to TG oligonucleotide). As to the kind of experiment: HIV Nucleocapsid (AID 346).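 Further: potency is for inhibitors that block NC binding and lower polarization.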 To be noted: HIV-1 NC / fluorescein-TGTGTGTG probe, fluorescence polarization. The procedure, abridged:
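Inhibition of nucleocapsid binding to single-stranded 5'-TGTGTGTG probe (10 nM) was measured by fluorescence polarization after 1 hr at room temperature with 100 nM protein under high-salt, zinc-containing, reducing conditions.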
In the case of `O=c1c(-c2ccccc2)nc2cncnc2n1-c1ccccc1`, the Potency was more than 20 µM. With `CN(C)c1ncnc2ccc(-c3ccoc3)cc12` the figure was more than 20 µM; with `CNc1ncnc2ccc(-c3ccccc3C)cc12`, more than 20 µM; with `CS(=O)(=O)N1CCC2(CCCN(c3ncccn3)C2)CC1`, more than 20 µM. Take `O=C(c1cccc(F)c1)N1CCC2(CC1)CCN(c1ccccn1)CC2`: the Potency was more than 20 µM.

`COc1cccc(-c2cc(NCc3cccc(C)c3)ncn2)c1`: the Potency was more than 20 µM. Regarding `COc1cccc(-c2ccc3ncnc(NCc4cnc(C)cn4)c3c2)c1`, the Potency is more than 20 µM.

For `c1ccc2c(Nc3ccncc3)nc(-c3ccc4c(c3)OCO4)nc2c1`, the Potency is more than 20 µM.

On to `O=C(c1cnccn1)N1CCC[C@@]2(CCN(Cc3ccccc3)C2)C1`, for which the Potency was more than 20 µM.

Consider `O=S(=O)(c1ccccc1)N1CCC[C@@]2(CCN(Cc3nccs3)C2)C1`, for which the Potency was more than 20 µM.

With `COc1ccccc1-c1nc(N(C)C)c2ccccc2n1`, the Potency is more than 20 µM. In the case of `COc1ccccc1CNc1ncncc1-c1ccccc1C`, the Potency was more than 20 µM.

On to `Cc1nc2cnc(N3CCN(C)CC3)nc2n(C[C@H]2CCCO2)c1=O`, for which the Potency was more than 20 µM.

Consider `Cc1noc(C)c1C(=O)N1CCC2(CCN(Cc3ccccc3)CC2)CC1`, for which the Potency is more than 20 µM. With `O=c1c(-c2ccc(F)cc2)nc2cnc(N3CCOCC3)nc2n1Cc1cccs1` the figure was more than 20 µM; with `COCC(=O)N1CCC2(CC1)CN(C(=O)Nc1cccc(C#N)c1)C2`, more than 20 µM.
